# Reference: PubChem BioAssay (Tox21)
# Several values for one entry are separate records, joined by “and”; a condition that tells them apart may be missing. Equal entries are not always repeated. A number with no mark means an inactive call. Inconclusive results are not listed. Where a call stands in place of a potency, no number is given. Activity calls are given as the source filed them. Unless noted, the call rests on the fitted dose curve; in most records, active means well fitted curve in the direction sought with a large enough effect in the repeat runs; inconclusive means weak or mixed curves; inactive means no such curve, though single readings can be large; an effect the other way counts as inactive or inconclusive.
# Experiments:
# [1] = target: Progesterone receptor (Homo sapiens) (UniProt P06401); test: qHTS assay to identify small molecule antagonists of the progesterone receptor (PR) signaling pathway (AID 1346795; active means well fitted inhibition curve with a large enough effect in the signal ratio in the repeat runs, not every such curve was filed as active; the % refers to the signal ratio; further: potency means the concentration at half of the fitted maximal effect)
# Summary of the method: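 PR-UAS-bla HEK293T cells carrying a UAS-driven beta-lactamase reporter were plated in medium with 2% charcoal-stripped FBS and rested 6 hr at 37C. Compounds were added with 1 nM R5020 (final) for 16 hr, then FRET substrate loaded 2 hr at room temperature.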
# [2] = qHTS assay to identify small molecule antagonists of the progesterone receptor (PR) signaling pathway - cell viability counter screen (AID 1346798); further: series mostly up to about 92 µM; nearly all actives have a fitted effect of over 50% in size
# Summary of the method: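 PR-UAS-bla HEK293T cells in medium with 2% charcoal-stripped FBS were treated with compounds plus R5020 for 16 hr at 37C. Cell viability was then read by CellTiter-Glo luminescence after 30 min at room temperature in the same wells.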
# [3] = qHTS assay to identify small molecule agonists of the progesterone receptor (PR) signaling pathway - cell viability counter screen (AID 1346799; calls by dose curve; further: nearly all actives have a fitted effect of over 45% in size)
# Summary of the method: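 PR-UAS-bla HEK293T cells, 3,000 per well in medium with 2% charcoal-stripped FBS, were preincubated 6 hr at 37C, then exposed to compounds for 16 hr; viability was read as CellTiter-Glo luminescence after 30 min at room temperature.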
# [4] = qHTS assay to identify small molecule antagonists of the TGF-beta/Smad signaling pathway - cell viability counter screen (AID 1346824); further: nearly all actives have a fitted effect of over 50% in size
# Summary of the method: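 SBE-bla HEK 293T cells, incubated overnight, then compound plus 0.25 ng/mL TGF-beta1 (stock added) for 5 hr at 37 C. Viability was read in the same wells by CellTiter-Glo luminescence after 30 min at room temperature.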
# [5] = qHTS assay to identify small molecule agonists of the TGF-beta/Smad signaling pathway - cell viability counter screen (AID 1346829); further: top concentration of the series differs between compounds; nearly all actives have a fitted effect of over 45% in size
# Summary of the method: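 After overnight seating at 37 C and 5% CO2, reporter cells got compounds for 5 hr and FRET substrate for 2 hr; cell viability then came from CellTiter-Glo luminescence.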
# [6] = qHTS assay to identify small molecule agonists of the TGF-beta/Smad signaling pathway (AID 1346859; active means well fitted activation curve with a large enough effect in the signal ratio in the repeat runs, not every such curve was filed as active; the % refers to the signal ratio; further: series mostly up to about 77 µM)
# Summary of the method: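 HEK 293T cells stably carrying a beta-lactamase reporter driven by the Smad binding element were seeded overnight, exposed to DMSO-dissolved compounds for 5 hr at 37 C, 5% CO2, then loaded with FRET substrate for 2 hr at room temperature.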
# [7] = target: Thyrotropin-releasing hormone receptor (Homo sapiens) (UniProt P34981); test: qHTS assay to identify small molecule agonists of the thyrotropin-releasing hormone receptor (TRHR) signaling pathway (AID 1346891; calls by dose curve; further: series mostly up to about 58 µM)
# Summary of the method: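 TRHR-expressing HEK293 cells were plated 18 h at 37 °C/5% CO2, loaded with calcium dye 2 h at 37 °C, then given compound in DMSO; fluorescence was read kinetically for 3 min at 1 s intervals.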
# [8] = Human pregnane X receptor (PXR) small molecule agonists, qHTS cell viability counter screen (AID 1346977); further: nearly all actives have a fitted effect of over 50% in size; further: potency means the concentration at half of the fitted maximal effect
# Summary of the method: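 PXR-Luc HepG2 cells in medium with 5% charcoal-stripped FBS were pre-incubated 5hr, then exposed to compounds for 24hr at 37C. Viability was read in the same wells by CellTiter-Fluor fluorescence, reagent added after 23hr with a 1hr incubation.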
# [9] = target: Thyrotropin-releasing hormone receptor (Homo sapiens) (UniProt P34981); test: qHTS assay to identify small molecule antagonists of the thyrotropin-releasing hormone receptor (TRHR) signaling pathway (AID 1346877; active means well fitted inhibition curve with a large enough effect in the repeat runs, not every such curve was filed as active; further: series mostly up to about 51 µM)
# Summary of the method: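 In this cell-based calcium flux format, HEK293 cells expressing TRHR received test compound for 5 min before the agonist TRH (1 nM final). Dye loading lasted 2 h at 37 °C.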
# [10] = Caspase-3/7 induction in HepG2 cells by small molecules, qHTS assay (AID 1346978); further: nearly all actives have a fitted effect of over 15% in size
# Summary of the method: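 Wild-type HepG2 cells, 2,000/well, settled 5 hr at 37 C and 5% CO2, then compound-treated for 17 hr; caspase-3/7 activity read by luminescent Caspase-Glo 3/7 after 30 min at room temperature.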
# Chain of Thyrotropin-releasing hormone receptor (Homo sapiens) (P34981 whole entry, looked up): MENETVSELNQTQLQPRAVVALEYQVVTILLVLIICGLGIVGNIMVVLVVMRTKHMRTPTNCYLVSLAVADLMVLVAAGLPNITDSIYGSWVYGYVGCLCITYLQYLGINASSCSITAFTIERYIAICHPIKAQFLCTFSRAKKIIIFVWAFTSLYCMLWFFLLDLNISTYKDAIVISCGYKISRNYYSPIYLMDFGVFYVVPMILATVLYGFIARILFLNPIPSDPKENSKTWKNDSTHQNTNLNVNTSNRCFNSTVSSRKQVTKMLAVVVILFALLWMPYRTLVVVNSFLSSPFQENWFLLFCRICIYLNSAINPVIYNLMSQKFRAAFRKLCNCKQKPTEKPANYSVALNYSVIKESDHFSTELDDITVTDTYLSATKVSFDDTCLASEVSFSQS
# Chain of Progesterone receptor (Homo sapiens) (P06401 whole entry, looked up): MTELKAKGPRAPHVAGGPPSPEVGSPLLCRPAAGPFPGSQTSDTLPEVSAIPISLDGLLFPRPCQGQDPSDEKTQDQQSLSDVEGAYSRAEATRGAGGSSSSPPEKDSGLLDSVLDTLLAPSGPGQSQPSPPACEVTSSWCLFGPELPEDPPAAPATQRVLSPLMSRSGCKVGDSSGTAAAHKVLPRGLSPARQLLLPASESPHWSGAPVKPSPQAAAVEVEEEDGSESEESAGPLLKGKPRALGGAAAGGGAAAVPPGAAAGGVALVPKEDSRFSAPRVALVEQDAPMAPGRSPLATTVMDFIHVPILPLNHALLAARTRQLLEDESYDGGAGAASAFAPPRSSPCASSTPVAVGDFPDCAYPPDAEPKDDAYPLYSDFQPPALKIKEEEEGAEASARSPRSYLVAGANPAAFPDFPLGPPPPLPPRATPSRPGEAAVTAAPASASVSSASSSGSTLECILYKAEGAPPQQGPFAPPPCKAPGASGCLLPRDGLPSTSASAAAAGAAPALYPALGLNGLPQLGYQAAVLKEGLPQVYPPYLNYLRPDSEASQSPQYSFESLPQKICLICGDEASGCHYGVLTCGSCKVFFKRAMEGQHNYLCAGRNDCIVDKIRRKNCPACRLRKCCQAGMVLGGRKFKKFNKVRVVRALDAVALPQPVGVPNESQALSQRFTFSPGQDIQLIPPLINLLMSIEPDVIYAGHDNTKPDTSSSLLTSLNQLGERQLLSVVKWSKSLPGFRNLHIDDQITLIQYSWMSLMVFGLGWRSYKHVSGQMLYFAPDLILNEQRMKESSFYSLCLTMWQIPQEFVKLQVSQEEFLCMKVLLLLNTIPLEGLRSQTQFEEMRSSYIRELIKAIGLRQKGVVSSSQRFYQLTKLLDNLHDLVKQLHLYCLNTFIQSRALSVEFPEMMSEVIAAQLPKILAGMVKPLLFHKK
SMILES,Potency [1],Potency [2],Potency [3],Potency [4],Potency [5],Potency [6],outcome [7],Potency [8],Potency [9],Potency [10],"activity change, negative = inhibition [1]","activity change, negative = cytotoxicity [2]","activity change, negative = cytotoxicity [3]","viability change, negative = cytotoxic [4]","activity change, negative = cytotoxicity [5]",activation [6],"activity, negative = inhibition [9]",activation [7],"activity change, negative = cytotoxicity [8]"
CCCCCC(C)OC(=O)COc1ccc(Cl)c2cccnc12 (stereo not drawn),54.5 µM (active),inactive,inactive,inactive,inactive,inactive,inactive,inactive,–,–,–,–,–,–,–,–,–,–,–
Cc1ccc(C)cc1,inactive,inactive,inactive,inactive,inactive,inactive,inactive,inactive,inactive,–,–,–,–,–,–,–,–,–,–
Cc1cccc2cccnc12,inactive,inactive,inactive,inactive,inactive,inactive,inactive,inactive,inactive,inactive,–,–,–,–,–,–,–,–,–
Cc1c(C)c2c(c(C)c1O)CC[C@@](C)(CCC[C@H](C)CCC[C@H](C)CCCC(C)C)O2,inactive,inactive,inactive,inactive,inactive,inactive,inactive,inactive,inactive,inactive,–,–,–,–,–,–,–,–,–
COc1cc(C)ccc1O,inactive,inactive,inactive,inactive,inactive,inactive,inactive,inactive,inactive,inactive,–,–,–,–,–,–,–,–,–
CC(C)NC[C@@H](O)COc1ccc(CC(N)=O)cc1,inactive,inactive,inactive,inactive,inactive,inactive,inactive,inactive,inactive,inactive,–,–,–,–,–,–,–,–,–
CC1(C)CCC[C@]2(C)[C@H]3CCO[C@]3(C)CC[C@@H]12,inactive,inactive,inactive,inactive,inactive,inactive,inactive,inactive,inactive,inactive,–,–,–,–,–,–,–,–,–
O=C(O)c1cc(=O)c2ccccc2o1,inactive,inactive,inactive,inactive,inactive,inactive,inactive,inactive,inactive,inactive,–,–,–,–,–,–,–,–,–
C=CCCC(=O)/C=C/C1C(C)=CCCC1(C)C (stereo not drawn),inactive,inactive,inactive,inactive,inactive,inactive,inactive,inactive,inactive,inactive,–,–,–,–,–,–,–,–,–
NC[C@H]1O[C@H](O[C@H]2[C@H](O[C@@H]3O[C@H](CO)[C@@H](O)[C@H]3O)C(O)[C@H](N)C[C@@H]2N)[C@H](N)[C@@H](O)[C@@H]1O (stereo partly drawn),–,–,–,–,–,–,–,–,–,–,0.98% [at 8.39 µM],12.4% [at 8.39 µM],9.53% [at 8.39 µM],-16.4% [at 6.97 µM],21.1% [at 6.97 µM],6.05% [at 6.97 µM],3.15% [at 4.65 µM],-0.179% [at 5.23 µM],22.9% [at 8.39 µM]
CCN(CCN)c1cccc(C)c1,inactive,inactive,inactive,inactive,inactive,inactive,inactive,inactive,inactive,inactive,–,–,–,–,–,–,–,–,–
O=C(O)Cc1ccccc1Nc1c(Cl)cccc1Cl,inactive,inactive,inactive,inactive,inactive,inactive,inactive,inactive,inactive,inactive,–,–,–,–,–,–,–,–,–
CCCCCCCC/C=C\CCCCCCCCN,inactive,inactive,inactive,inactive,inactive,inactive,inactive,inactive,inactive,inactive,–,–,–,–,–,–,–,–,–
CCOC(=O)Cn1cccc1-c1nc(-c2ccc(OC)cc2)c(-c2ccc(OC)cc2)s1,inactive,inactive,inactive,inactive,inactive,inactive,inactive,inactive,inactive,inactive,–,–,–,–,–,–,–,–,–
OC[C@H]1O[C@H](O[C@H]2O[C@H](CO)[C@@H](O)[C@H](O)[C@H]2O)[C@H](O)[C@@H](O)[C@@H]1O,inactive,inactive,inactive,inactive,inactive,inactive,inactive,inactive,inactive,–,–,–,–,–,–,–,–,–,–
CC(CCc1ccccc1)NCC(O)c1ccc(O)c(C(N)=O)c1 (stereo not drawn),inactive,inactive,inactive,inactive,inactive,inactive,inactive,43.3 µM (active),inactive,inactive,–,–,–,–,–,–,–,–,–
CCCc1ccc(OCC(=O)N2CCN(C(=O)COc3ccc(CCC)cc3OC)CC2)c(OC)c1,inactive,inactive,inactive,inactive,inactive,inactive,inactive,inactive,inactive,inactive,–,–,–,–,–,–,–,–,–
C=C(C)c1cccc(C(=C)C)c1,inactive,inactive,inactive,inactive,inactive,inactive,inactive,inactive,inactive,inactive,–,–,–,–,–,–,–,–,–
Clc1sc(Cl)c(Cl)c1Cl,inactive,inactive,inactive,inactive,inactive,inactive,inactive,inactive,inactive,inactive,–,–,–,–,–,–,–,–,–
C=CCn1c(=O)n(CC=C)c(=O)n(CC=C)c1=O,inactive,inactive,inactive,inactive,inactive,inactive,inactive,–,inactive,inactive,–,–,–,–,–,–,–,–,–
CC(C)CCOC(=O)/C=C/c1ccccc1,inactive,inactive,inactive,inactive,inactive,inactive,inactive,inactive,inactive,–,–,–,–,–,–,–,–,–,–
Oc1c(I)cc(Cl)c2cccnc12,6.84 µM (active) and 7.5 µM (active),inactive,inactive,inactive,inactive,inactive,inactive,inactive,inactive,inactive,–,–,–,–,–,–,–,–,–
